Measurements: PubChem BioAssay (Tox21)
Several values for one entry are separate records, joined by “and”; a condition that tells them apart may be missing. Equal entries are not always repeated. Results filed as inconclusive are left out. A call without a number means that no potency is given here. Where a structure was tested more than once in an assay, its records may differ in their call. Activity calls are given as the source filed them. Unless noted, calls come from the whole dose curve; as a rule, active = well fitted curve in the direction sought with a large enough effect in the repeat runs; inconclusive = weak or mixed curves; inactive = no such curve, though single readings can be large; an effect the other way counts as inactive or inconclusive.

Legend:
[1] = qHTS assay to identify aromatase inhibitors - cell viability counter screen (AID 743084);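 note: cells stimulated with testosterone during compound exposure; nearly all actives have a fitted effect of over 55% in size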; note: potency is the fitted concentration of half-maximal effect
[2] = molecular target: Aryl hydrocarbon receptor (Homo sapiens) (UniProt P35869); assay: qHTS assay to identify small molecule that activate the aryl hydrocarbon receptor (AhR) signaling pathway (AID 743085); note: nearly all actives have a fitted effect of over 15% in size; note: potency is the fitted concentration of half-maximal effect;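 for activation: HG2L7.5c1 human HepG2 liver cells with stably integrated DRE-driven firefly reporter; series mostly up to about 70 µM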
Chain of Aryl hydrocarbon receptor (Homo sapiens) (P35869 whole entry, looked up): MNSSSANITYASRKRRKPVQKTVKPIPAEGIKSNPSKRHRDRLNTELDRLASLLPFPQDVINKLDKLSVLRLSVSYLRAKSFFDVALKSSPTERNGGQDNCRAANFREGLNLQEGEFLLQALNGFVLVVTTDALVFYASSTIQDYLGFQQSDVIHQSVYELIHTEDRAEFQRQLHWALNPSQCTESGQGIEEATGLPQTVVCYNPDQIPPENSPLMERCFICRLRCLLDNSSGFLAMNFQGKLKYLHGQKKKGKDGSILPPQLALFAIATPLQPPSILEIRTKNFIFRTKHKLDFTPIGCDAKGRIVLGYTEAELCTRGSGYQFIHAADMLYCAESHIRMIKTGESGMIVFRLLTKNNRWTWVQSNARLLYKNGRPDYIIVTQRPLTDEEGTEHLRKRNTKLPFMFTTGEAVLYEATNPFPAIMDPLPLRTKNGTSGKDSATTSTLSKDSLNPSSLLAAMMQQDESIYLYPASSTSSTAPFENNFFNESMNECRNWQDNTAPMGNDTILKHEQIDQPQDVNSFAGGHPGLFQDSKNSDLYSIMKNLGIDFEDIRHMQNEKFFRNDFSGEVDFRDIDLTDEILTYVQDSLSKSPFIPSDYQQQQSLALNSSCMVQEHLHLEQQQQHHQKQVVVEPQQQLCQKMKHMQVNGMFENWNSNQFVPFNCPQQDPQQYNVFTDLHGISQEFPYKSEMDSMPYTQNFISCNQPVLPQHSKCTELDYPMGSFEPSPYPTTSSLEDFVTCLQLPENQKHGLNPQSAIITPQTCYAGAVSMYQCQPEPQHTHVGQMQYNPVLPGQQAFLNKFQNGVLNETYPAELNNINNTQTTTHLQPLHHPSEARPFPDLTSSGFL
In short: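 24 h compound exposure, 37C, HepG2-derived HG2L7.5c1 cells with DRE-responsive luciferase. Readouts: fluorescence viability, then luminescence at room temperature after 30 min.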

[3] = qHTS assay to identify small molecule that activate the aryl hydrocarbon receptor (AhR) signaling pathway - cell viability counter screen (AID 743086); note: nearly all actives have a fitted effect of over 45% in size; note: potency is the fitted concentration of half-maximal effect
In short: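 HepG2-AhR-luc (HG2L7.5c1) cells, 4000/well, were preincubated 5 h at 37C, exposed to compound in qHTS format for 24 hr at 37C, then given CellTiter-Fluor for 30 min; viability was read as fluorescence in the reporter wells.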

[4] = molecular target: Peroxisome proliferator-activated receptor gamma (Homo sapiens) (UniProt P37231); assay: qHTS assay to identify small molecule agonists of the peroxisome proliferator-activated receptor gamma (PPARg) signaling pathway (AID 743094; active = well fitted activation curve with a large enough effect in the signal ratio in the repeat runs, not every such curve was filed as active; the % refers to the signal ratio)
Chain of Peroxisome proliferator-activated receptor gamma (Homo sapiens) (P37231 whole entry, looked up): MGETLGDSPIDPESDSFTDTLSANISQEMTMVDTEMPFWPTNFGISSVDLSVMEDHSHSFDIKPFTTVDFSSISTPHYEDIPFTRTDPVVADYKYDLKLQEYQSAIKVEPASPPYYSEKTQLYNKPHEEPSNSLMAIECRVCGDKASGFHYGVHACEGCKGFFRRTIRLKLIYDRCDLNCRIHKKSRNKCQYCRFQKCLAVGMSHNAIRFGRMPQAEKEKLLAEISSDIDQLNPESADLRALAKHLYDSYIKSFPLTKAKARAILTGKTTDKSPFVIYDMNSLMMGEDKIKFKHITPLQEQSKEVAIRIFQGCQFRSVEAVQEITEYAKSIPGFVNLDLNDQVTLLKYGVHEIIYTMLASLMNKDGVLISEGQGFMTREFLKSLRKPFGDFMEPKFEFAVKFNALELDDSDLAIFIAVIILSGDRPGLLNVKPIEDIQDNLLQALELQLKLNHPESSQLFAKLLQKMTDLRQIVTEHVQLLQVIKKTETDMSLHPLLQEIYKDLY
In short: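 GeneBLAzer PPARg UAS-bla HEK293H cells were plated, rested 5 h, then exposed to compounds for 17 h at 37C. Beta-lactamase activity was read by LiveBLAzer B/G FRET substrate fluorescence after 1 h at room temperature.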

[5] = molecular target: Peroxisome proliferator-activated receptor gamma (Homo sapiens) (UniProt P37231); assay: qHTS assay to identify small molecule antagonists of the peroxisome proliferator-activated receptor gamma (PPARg) signaling pathway (AID 743191; calls by dose curve; note: series mostly up to about 63 µM; nearly all actives have a fitted effect of over 30% in size)
In short: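 GeneBLAzer PPARg UAS-bla HEK293H cells carrying a UAS-driven beta-lactamase reporter were plated at 3000 cells/well, preincubated 5 h at 37C, then given compound for 17 h at 37C; LiveBLAzer B/G FRET substrate was read after 1 h at room temperature.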

[6] = qHTS assay to identify small molecule antagonists of the peroxisome proliferator-activated receptor gamma (PPARg) signaling pathway - cell viability counter screen (AID 743194); note: nearly all actives have a fitted effect of over 55% in size
In short: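 PPARg-UAS-bla HEK293H cells were plated, rested 5 h at 37 C, then treated with compounds plus rosiglitazone (50 nM final) for 17 h at 37 C; viability was then read by CellTiter-Glo luminescence after 30 min at room temperature.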

[7] = qHTS assay for small molecule agonists of the antioxidant response element (ARE) signaling pathway (AID 743202; active = well fitted activation curve with a large enough effect in the signal ratio in the repeat runs, not every such curve was filed as active; the % refers to the signal ratio; note: potency is the fitted concentration of half-maximal effect)
In short: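 Compounds delivered in DMSO to ARE-bla HepG2 cells (2,000 cells/well, pre-incubated 5 h) and left 16 h at 37 C. LiveBLAzer B/G FRET substrate then added for 2 h at RT before fluorescence reading.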

[8] = qHTS assay for small molecule agonists of the antioxidant response element (ARE) signaling pathway - cell viability counter screen (AID 743203; calls by dose curve; note: nearly all actives have a fitted effect of over 55% in size)
In short: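 ARE-bla HepG2 cells were plated, rested 5 h at 37C/5% CO2, then exposed to compounds in DMSO for 16 h. Viability was read as CellTiter-Glo luminescence after 30 min at room temperature, in the same wells as the ARE screen.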

[9] = qHTS assay for small molecule activators of the heat shock response signaling pathway - cell viability counter screen (AID 743209); note: nearly all actives have a fitted effect of over 50% in size
In short: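 HSE-bla HeLa cells plated overnight, then exposed to Tox21 compounds (23 nL in DMSO) for 5 h at 37 C. After the bla reporter read, CellTiter-Glo was added in the same wells and luminescence read after 30 min at room temperature.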

[10] = qHTS assay to identify small molecule agonists of the peroxisome proliferator-activated receptor delta (PPARd) signaling pathway - cell viability counter screen (AID 743211); note: nearly all actives have a fitted effect of over 55% in size
In short: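 Luminescent ATP viability assay (CellTiter-Glo, 30 min RT) in UAS-bla HEK293H cells carrying the PPAR delta reporter construct, 3000 cells/well, after a 17 h compound treatment at 37 C.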

[11] = molecular target: Peroxisome proliferator-activated receptor delta (Homo sapiens) (UniProt Q03181); assay: qHTS assay to identify small molecule agonists of the peroxisome proliferator-activated receptor delta (PPARd) signaling pathway (AID 743212; calls by dose curve)
Chain of Peroxisome proliferator-activated receptor delta (Homo sapiens) (Q03181 whole entry, looked up): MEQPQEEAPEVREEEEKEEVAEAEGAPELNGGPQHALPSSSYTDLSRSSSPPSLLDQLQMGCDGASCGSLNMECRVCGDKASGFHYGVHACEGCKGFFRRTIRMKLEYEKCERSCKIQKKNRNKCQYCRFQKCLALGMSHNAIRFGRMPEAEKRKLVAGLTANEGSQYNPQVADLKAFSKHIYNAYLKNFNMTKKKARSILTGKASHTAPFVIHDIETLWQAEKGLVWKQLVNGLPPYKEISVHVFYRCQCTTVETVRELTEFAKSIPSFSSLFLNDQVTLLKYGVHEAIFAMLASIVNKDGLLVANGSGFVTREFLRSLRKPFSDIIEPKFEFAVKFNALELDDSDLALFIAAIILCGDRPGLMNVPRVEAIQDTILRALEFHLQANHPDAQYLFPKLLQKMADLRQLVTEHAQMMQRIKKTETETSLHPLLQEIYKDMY
In short: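 A PPARd-bla HEK293H line with beta-lactamase under an Upstream Activator Sequence is treated with compounds at 37 C. Substrate loading for 2 h at room temperature precedes the fluorescence measurement.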

[12] = qHTS assay to identify small molecule antagonists of the peroxisome proliferator-activated receptor delta (PPARd) signaling pathway - cell viability counter screen (AID 743213); note: nearly all actives have a fitted effect of over 50% in size
In short: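 In this counter screen, HEK293H cells carrying a UAS-beta-lactamase reporter are co-treated with test compounds and 300 nM L165041 (final) for 17 h at 37 C; cell viability is quantified by CellTiter-Glo luminescence.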

[13] = molecular target: Peroxisome proliferator-activated receptor delta (Homo sapiens) (UniProt Q03181); assay: qHTS assay to identify small molecule antagonists of the peroxisome proliferator-activated receptor delta (PPARd) signaling pathway (AID 743215; active = well fitted inhibition curve with a large enough effect in the signal ratio in the repeat runs, not every such curve was filed as active; the % refers to the signal ratio;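 note: cells stimulated with agonist L165041 at 300 nM final during compound exposure; series mostly up to about 62 µM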)
In short: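 PPARd-bla HEK293H cells (UAS-bla reporter) preincubated 5 h, then given compound plus 300 nM final L165041 agonist for 17 h at 37 C. Beta-lactamase activity read by LiveBLAzer B/G FRET substrate fluorescence after 2 h at room temperature.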

[14] = molecular target: Bile acid receptor (Homo sapiens) (UniProt Q96RI1); assay: qHTS assay to identify small molecule antagonists of the farnesoid-X-receptor (FXR) signaling pathway (AID 743217; active = well fitted inhibition curve with a large enough effect in the signal ratio in the repeat runs, not every such curve was filed as active; the % refers to the signal ratio)
Chain of Bile acid receptor (Homo sapiens) (Q96RI1 whole entry, looked up): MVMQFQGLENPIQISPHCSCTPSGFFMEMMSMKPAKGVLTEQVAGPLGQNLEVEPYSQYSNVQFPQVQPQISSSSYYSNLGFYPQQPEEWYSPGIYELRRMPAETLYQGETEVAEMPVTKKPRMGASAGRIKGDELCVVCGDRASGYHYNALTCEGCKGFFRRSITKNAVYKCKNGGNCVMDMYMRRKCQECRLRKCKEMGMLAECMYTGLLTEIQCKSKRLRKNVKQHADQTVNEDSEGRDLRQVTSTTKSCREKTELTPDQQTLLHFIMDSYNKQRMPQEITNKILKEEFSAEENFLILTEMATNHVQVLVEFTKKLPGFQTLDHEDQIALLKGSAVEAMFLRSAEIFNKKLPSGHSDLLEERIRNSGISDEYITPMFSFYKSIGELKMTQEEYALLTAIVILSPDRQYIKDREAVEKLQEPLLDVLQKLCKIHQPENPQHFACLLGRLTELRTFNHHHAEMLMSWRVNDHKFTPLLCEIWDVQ
In short: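 FXR-UAS-bla HEK 293T cells (beta-lactamase reporter) given compound plus chenodeoxycholic acid (50 uM final), 16 h at 37C. LiveBLAzer B/G FRET substrate added for 2 h at room temperature; fluorescence read.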

[15] = qHTS assay to identify small molecule agonists of the farnesoid-X-receptor (FXR) signaling pathway - cell viability counter screen (AID 743218); note: nearly all actives have a fitted effect of over 45% in size
In short: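 FXR-UAS-bla HEK 293T cells exposed to compounds for 16 h at 37C. Cytotoxicity read in the same wells by CellTiter-Glo luminescence after 30 min at room temperature, following the beta-lactamase FRET read.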

[16] = qHTS assay to identify small molecule antagonists of the farnesoid-X-receptor (FXR) signaling pathway - cell viability counter screen (AID 743221; active = well fitted cell-killing curve with a large enough effect in the repeat runs, not every such curve was filed as active; note: nearly all actives have a fitted effect of over 50% in size)
In short: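 In GeneBLAzer FXR-UAS-bla HEK 293T cells stimulated with 50 uM chenodeoxycholic acid (final), compounds acted for 16 h at 37 C. Viability was assessed afterwards by CellTiter-Glo luminescence.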

[17] = molecular target: Vitamin D3 receptor (Homo sapiens) (UniProt P11473); assay: qHTS assay to identify small molecule agonists of the vitamin D receptor (VDR) signaling pathway (AID 743222; calls by dose curve)
Chain of Vitamin D3 receptor (Homo sapiens) (P11473 whole entry, looked up): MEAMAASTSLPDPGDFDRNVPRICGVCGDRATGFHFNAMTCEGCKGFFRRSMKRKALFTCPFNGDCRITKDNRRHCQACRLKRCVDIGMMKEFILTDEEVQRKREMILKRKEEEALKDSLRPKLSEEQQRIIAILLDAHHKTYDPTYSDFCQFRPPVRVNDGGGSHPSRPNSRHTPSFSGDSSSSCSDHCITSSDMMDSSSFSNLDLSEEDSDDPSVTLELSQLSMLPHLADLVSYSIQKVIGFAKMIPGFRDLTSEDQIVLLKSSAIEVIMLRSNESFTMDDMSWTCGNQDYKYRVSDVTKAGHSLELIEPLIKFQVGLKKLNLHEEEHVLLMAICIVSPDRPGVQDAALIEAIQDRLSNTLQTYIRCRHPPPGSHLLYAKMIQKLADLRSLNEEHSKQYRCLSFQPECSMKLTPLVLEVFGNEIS
In short: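 VDR-bla cells plated 4 h at 37 C, then exposed to compounds for 16 h at 37 C. Beta-lactamase reporter activity measured by fluorescence after 2 h room-temperature loading with LiveBLAzer B/G FRET substrate.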

[18] = molecular target: Vitamin D3 receptor (Homo sapiens) (UniProt P11473); assay: qHTS assay to identify small molecule antagonists of the vitamin D receptor (VDR) signaling pathway (AID 743223; active = well fitted inhibition curve with a large enough effect in the signal ratio in the repeat runs, not every such curve was filed as active; the % refers to the signal ratio)
In short: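 Agonist 1alpha,25-dihydroxyvitamin D3 (3 nM in well) was added with each compound to VDR-bla cells preincubated 4 h. Cells stood 16 h at 37C, then FRET substrate 2 h at room temperature; fluorescence intensity recorded.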

[19] = qHTS assay for small molecule activators of the heat shock response signaling pathway (AID 743210; active = well fitted activation curve with a large enough effect in the signal ratio in the repeat runs, with a control signal flat, not every such curve was filed as active; the % refers to the signal ratio;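 note: HeLa cells with beta-lactamase reporter driven by heat shock elements; series mostly up to about 63 µM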)
In short: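 Reporter gene assay: HeLa cells stably bearing an HSE-bla construct, compound treatment 5 h at 37 C, LiveBLAzer substrate 2.5 h at RT, fluorescence intensity.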

[20] = molecular target: Bile acid receptor (Homo sapiens) (UniProt Q96RI1); assay: qHTS assay to identify small molecule agonists of the farnesoid-X-receptor (FXR) signaling pathway (AID 743220; active = well fitted activation curve with a large enough effect in the signal ratio in the repeat runs, not every such curve was filed as active; the % refers to the signal ratio)
In short: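 Beta-lactamase reporter under UAS control in GeneBLAzer FXR HEK 293T cells (5000/well) measured with LiveBLAzer FRET substrate after 2 h at room temperature. Compound exposure lasted 16 h at 37C.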

| SMILES | Potency [1] | Potency [2] | Potency [3] | Potency [4] | Potency [5] | Potency [6] | Potency [7] | Potency [8] | outcome [9] | Potency [10] | outcome [11] | Potency [12] | outcome [13] | Potency [14] | Potency [15] | outcome [16] | outcome [17] | Potency [18] | outcome [19] | outcome [20] |
| --- | --- | --- | --- | --- | --- | --- | --- | --- | --- | --- | --- | --- | --- | --- | --- | --- | --- | --- | --- | --- |
| COC(=O)c1ccc(C=O)cc1 | inactive | inactive | inactive | inactive | inactive | inactive | inactive | inactive | inactive | inactive | inactive | inactive | inactive | inactive | inactive | inactive | inactive | inactive | – | – |
| CCCCCCCCCCCCCCCCCC(=O)OCC(O)CO (configuration not stated) | inactive | inactive | inactive | inactive | inactive | inactive | inactive | inactive | inactive | inactive | inactive | inactive | inactive | inactive | inactive | inactive | inactive | inactive | inactive | – |
| CC(=O)c1ccc(S(=O)(=O)NC(=O)NC2CCCCC2)cc1 | inactive | inactive | inactive | inactive | inactive | inactive | inactive | inactive | inactive | inactive | inactive | inactive | inactive | inactive | inactive | inactive | inactive | inactive | inactive | inactive |
| CCCCCCCCCCCCCC(=O)OC(C)C | inactive | inactive | inactive | inactive | inactive | inactive | inactive | inactive | inactive | inactive | inactive | inactive | inactive | inactive | inactive | inactive | inactive | inactive | – | – |
| C1CNCCN1 | inactive | inactive | inactive | inactive | inactive | inactive | inactive | inactive | inactive | inactive | – | inactive | – | – | inactive | inactive | inactive | inactive | – | – |
| N[C@@H](Cc1c[nH]c2ccccc12)C(=O)O | inactive | 30.7 µM (active) | inactive | inactive | inactive | inactive | inactive | inactive | inactive | inactive | inactive | inactive | inactive | – | inactive | inactive | inactive | inactive | inactive | – |
| CC(C)(C)NCC(O)c1ccc(O)c(CO)c1 (configuration not stated) | inactive | inactive | inactive | inactive | inactive | inactive | inactive | inactive | inactive | inactive | inactive | inactive | inactive | – | inactive | inactive | – | – | inactive | – |
| CN(C)Cc1cc(CN(C)C)c(O)c(CN(C)C)c1 | inactive | inactive | inactive | inactive | inactive | inactive | inactive | inactive | inactive | inactive | – | inactive | – | inactive | inactive | inactive | – | – | – | – |
| O=[N+]([O-])c1ccc(O)cc1 | 63.5 µM (active) | inactive | 54.5 µM (active) and inactive | inactive | inactive | inactive | inactive | inactive | inactive | inactive | inactive | inactive | inactive | – | inactive | inactive | inactive | inactive | – | – |
| CC(=O)OC/C=C(C)/C=C/C=C(C)/C=C/C1=C(C)CCCC1(C)C | inactive and 66.9 µM (active) and 61.1 µM (active) | inactive | inactive | inactive | inactive | inactive | 59.6 µM (active) | inactive | inactive | – | inactive | inactive | inactive | – | inactive | inactive | inactive | inactive | – | – |
| CN(C)C=O | inactive | inactive | inactive | inactive | inactive | inactive | inactive | inactive | inactive | inactive | – | inactive | – | inactive | inactive | inactive | – | – | – | – |
| C=CCOC(=O)CC(C)C | inactive | inactive | inactive | inactive | inactive | inactive | inactive | inactive | inactive | inactive | inactive | inactive | inactive | inactive | inactive | inactive | inactive | inactive | – | – |
| C=C(C)C(N)=O | inactive | inactive | inactive | inactive | inactive | inactive | inactive | inactive | inactive | inactive | – | inactive | – | – | inactive | inactive | inactive | inactive | inactive | – |
| CC(C)CC(C)CC(O)CC(C)C (configuration not stated) | inactive | inactive | inactive | inactive | inactive | inactive | inactive | inactive | inactive | inactive | inactive | inactive | inactive | inactive | inactive | inactive | inactive | – | – | – |
| C=C(C)OC(C)=O | inactive | inactive | inactive | inactive | inactive | inactive | inactive | – | inactive | inactive | – | inactive | – | – | inactive | inactive | inactive | inactive | inactive | – |
| CCN1CCCC1=O | inactive | inactive | inactive | inactive | inactive | inactive | inactive | – | inactive | inactive | – | inactive | – | inactive | inactive | inactive | inactive | inactive | inactive | – |
